D1 antagonist: human D1 dopamine receptor antagonism. P21728. HEK293 TREx D1 cells, calcium flux, dopamine EC80; stronger effect = lower value. activity change, negative = inhibition, % at 10 µM. actives 3.2% (n = 360,000). AID 504652; in the data active = activity change below about -30%; note: % is set by controls: 0 for no effect and ±100 for the full control effect
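Calcium flux readout: force-coupled, inducible Hek293 Trex D1 line, cells induced overnight at 30 C with tetracycline, dye-loaded 30–90 min at RT. Antagonism scored against EC80 dopamine challenge given 180 s after compound.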
GRP78 ERSR act: ER stress response induction in glioma; U87-MG GRP78 promoter luciferase reporter, 16 h; Potency, µM, for the others: at the top dose activation, actives largely listed as activators; actives 0.02% (n = 420,000); AID 602332; active = well fitted activation curve with a large enough effect; note: potency is the fitted concentration of half-maximal effect; series mostly up to about 76 µM; % of control where 0% means no effect; nearly all actives have a fitted effect of over 35% in size
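Stably transfected U87-MG human glioma cells carrying a GRP78-based luminescent sensor were seeded at 1000 cells/well, pin-dosed with compounds and incubated 16 h. Luciferase reagent was then added, and end-point luminescence was read after 10 min at room temperature.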
D1 ag: agonists of human D1 dopamine receptor | HEK293 T-REx D1 cells, calcium flux, agonist mode | AID 504660 | activation, % at 2 µM | actives 1% (n = 360,000) | P21728; note: 0% is about no effect
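Inducible HEK293 T-REx D1 cells, force-coupled to calcium signalling, were plated at 4000 cells/well with tetracycline and held overnight at 30 C. After no-wash calcium dye loading, compound-evoked calcium rise over 180 s flagged agonists.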
TRHR PAM: allosteric enhancers of human TRH receptor | P34981 | TRHR cells, fluo-8 calcium fluorescence, EC20 TRH enhancement | enhancement, % at 2 µM | actives 0.66% (n = 360,000) | AID 493056; in the data active = enhancement above about 30%; note: 0% is about no effect
Target sequence (P34981 whole entry, looked up): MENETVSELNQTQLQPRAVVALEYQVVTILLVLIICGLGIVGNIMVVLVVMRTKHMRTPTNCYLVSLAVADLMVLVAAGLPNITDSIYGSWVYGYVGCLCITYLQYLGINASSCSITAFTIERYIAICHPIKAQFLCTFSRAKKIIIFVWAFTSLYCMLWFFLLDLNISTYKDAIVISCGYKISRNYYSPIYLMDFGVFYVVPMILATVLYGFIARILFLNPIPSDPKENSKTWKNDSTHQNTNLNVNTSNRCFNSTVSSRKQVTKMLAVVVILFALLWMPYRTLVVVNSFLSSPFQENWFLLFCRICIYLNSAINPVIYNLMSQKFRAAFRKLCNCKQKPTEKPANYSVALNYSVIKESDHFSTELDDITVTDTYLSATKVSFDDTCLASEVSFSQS
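TRHR-expressing cells loaded with fluo-8 calcium dye were read kinetically (ex 480/em 530) during compound addition, then stimulated with an EC20 of TRH (10 nM final). Enhancement of the Gq-mediated intracellular calcium response was scored.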
D1 PAM: enhances dopamine response at the human D1 receptor. potentiation, % at 10 µM. HEK293 TREx D1 cells, calcium flux, dopamine EC20 potentiation. P21728. actives 0.036% (n = 360,000). AID 504651; in the data active = potentiation above about 30%; note: 0% is about no effect
TRHR ag: TRH receptor (human) agonism; AID 493084; actives 0.18% (n = 360,000); activation, % at 2 µM; TRHR cells, calcium flux fluo-8, FDSS agonist mode; note: 0% is about no effect
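TRHR-expressing cells, plated overnight in medium with 10% serum, were loaded with fluo-8 calcium dye at room temperature. After a 10 s baseline, library compound was pin-added and calcium release was recorded kinetically (ex 480/em 530) as agonist response.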
* marks the source's active call; other numbers are inactive results; . = no result shown. Shown are actives, neighbours in structure and some others; about 4% of the full set was active somewhere. Cut-off read from the data, not from the text of the source, unless noted: active = activation above about 30%; inactive = the rest.

SMILES | D1 antagonist | GRP78 ERSR act | D1 ag | TRHR PAM | D1 PAM | TRHR ag
CSc1nc(C)c(Oc2ccccc2)c(=O)n1C | -71* | -1% | -4 | 0 | -12 | -1
COC(=O)c1ccc(C(=O)OC)c(NC(=O)c2cnn3c(C(F)F)cc(-c4ccccc4)nc23)c1 | 1 | -2% | 2 | -3 | -4 | 0
Cc1ccc(NC(=O)CSc2nc(-c3ccco3)cc(C(F)(F)F)n2)cc1C | -12 | -5% | 4 | 1 | -3 | 1
O=C(C[N+]1(CC(O)c2ccccc2)CCOCC1)c1ccccc1 (stereo not given) | . | -2% | . | . | . | .
COc1ccc(C(CNC(=O)c2ccco2)N2CCOCC2)cc1 (stereo not given) | -2 | -1% | 5 | -8 | -5 | 0
Cc1c(CN2CCC(C(=O)Nc3cccc(-c4cccc(Cl)c4)c3)CC2)cnn1C | 13 | -4% | 2 | -3 | -14 | 0
CSCCC(/C(O)=C(\C#N)c1nc2ccccc2[nH]1)N1C(=O)c2ccccc2C1=O (stereo not given) | -31* | -1% | 1 | 5 | 2 | -1
Cc1ccc(NC(=O)C(=O)NCCc2c[nH]c3ccccc23)c(C)c1 | 5 | -2% | 30* | 11 | 2 | 4
O=C(Oc1ccccc1)c1cccc(COC(=O)c2cnccn2)c1 | -59* | 1% | 15 | -9 | -6 | 0
O=C(CCCc1nc2ccccc2s1)N1CCN(c2ccccc2F)CC1 | -13 | 2% | 0 | -12 | -2 | 0
Cc1c(C(=O)NCCN2CCC(c3ccccc3)CC2)cnn1-c1nccc(-c2cccs2)n1 | . | -3% | . | . | . | .
NCCC(=O)N1c2ccccc2Sc2ccc(Cl)cc21 | 2 | 0% | 59* | -33 | -2 | 50*
COc1ccc(C2CC(O)(c3ccccc3)Oc3cc(OC)c(OC)c(OC)c32)cc1 (stereo not given) | -36* | 1% | 3 | -7 | -3 | 0
COc1ccc(NC(=O)c2ccc(NC3CC(=O)N(c4ccc(C)cc4C)C3=O)cc2)cc1 (stereo not given) | -31* | -5% | 6 | 7 | -3 | 1
CCC(C)NC(=O)c1sc2nc(C)c(C(=O)Nc3ccc(C)cc3C)c(-c3ccc(Br)cc3)c2c1N (stereo not given) | -3 | -1% | 11 | 4 | 1 | -1
CCc1ccc(NC(=O)c2ccc(F)c(S(=O)(=O)N3CCN(c4ccc(OC)cc4)CC3)c2)cc1 | -45* | -2% | 2 | 0 | -4 | 0
CCc1ccc(S(=O)(=O)Nc2ccc(Br)cn2)cc1 | -30* | -4% | -4 | 0 | -5 | -1
Cc1cccc(-c2nc3ccccc3n2Cc2ccccc2)c1 | -49* | -4% | 53* | -5 | 0 | -1
CN(C)CCCN(C(=O)c1ccc(S(=O)(=O)N(C)Cc2ccccc2)cc1)c1nc2cc3c(cc2s1)OCO3 | -55* | -8% | 20 | -9 | -3 | 1
COc1ccc(C)cc1S(=O)(=O)N1CCCC(C(=O)NC2CC2)C1 (stereo not given) | 13 | -5% | 1 | -3 | -6 | 0
COc1cc(/C=C2/SC(=S)N(Cc3ccccc3)C2=O)cc(Cl)c1O | -25 | -7% | 474* | 92* | 3 | 159*
Cc1ccsc1C(=O)N(Cc1cc2ccc(F)cc2nc1N1CCC(O)CC1)CC1CCCO1 (stereo not given) | . | -1% | . | . | . | .
O=C(NCc1cccnc1)c1nc(-c2ccc(C(F)(F)F)cc2)no1 | -40* | -4% | 14 | -1 | -6 | 0
COc1ccc(-n2c(-c3ccccc3F)nc3c(cnn3-c3ccc(C)cc3)c2=O)cc1 | -31* | -3% | 6 | 8 | -1 | 1
C=C1C=C(C(F)F)n2ncc(C(=O)N3CCc4ccccc4C3)c2N1 | . | -4% | . | . | . | .
SMILES | D1 antagonist | GRP78 ERSR act | D1 ag | TRHR PAM | D1 PAM | TRHR ag
COc1ccc(NC(=O)/C(C#N)=C/c2ccc(Br)o2)cc1 | -1 | -5% | 6 | 0 | 1 | 0
O=C(Nc1cccc([N+](=O)[O-])c1)Nc1cccc([N+](=O)[O-])c1 | -45* | -3% | 37* | -14 | -9 | 0
COc1ccc(C(=O)N(C)Cc2cnn(Cc3ccccc3)c2)cc1S(=O)(=O)N1CCOCC1 | -6 | -4% | 1 | 3 | -4 | 0
CCc1ccc(NC(=O)Cn2cnc3nc4c(cc3c2=O)CCCC4)cc1 | -32* | -4% | 6 | 15 | -3 | -1
Cc1ccc(NC(=O)Cn2cnc3cc([N+](=O)[O-])ccc3c2=O)c(Cl)c1 | -20 | -5% | 38* | 10 | -10 | -1
COc1ccccc1N1CCN(C(=O)c2ccc3c(c2)N(Cc2ccccc2)C(=O)c2ccccc2S3(=O)=O)CC1 | 40 | . | 5 | -2 | 1 | 0
CCCN1CCC(=O)N(C(CSc2ccc(OC)cc2)CC(C)C)CC1 (stereo not given) | . | -2% | . | . | . | .
CCN(CC)CCNC(=O)c1ccc(NC(=O)c2ccc(S(=O)(=O)N3CCCCCC3)cc2)cc1 | -57* | -4% | 1 | 10 | -17 | 0
CCOC(=O)[C@H]1[C@H]2COc3ccc(Br)cc3[C@@H]2N2C(=O)CN(Cc3ccc(OC)cc3)C(=O)[C@@]12C | -30* | 0% | 0 | -2 | 2 | 0
CC(=O)Oc1cccc2c1C(=O)C1CC=CC(OC(C)=O)C1C2=O (stereo not given) | . | -3% | . | . | . | .
Cc1[nH]c2ccc(F)cc2c1CCN(Cc1ccco1)C(=S)NC(C)(C)C | -43* | -6% | 17 | -4 | -3 | 1
COCC(C)NC(=O)c1cc2c(=O)n3cccc(C)c3nc2s1 (stereo not given) | -21 | -3% | 1 | 22 | 0 | -2
COc1ccc(-n2c(=O)c3c(c4cc(OC)ccc4n3C)n(Cc3cc(C)ccc3C)c2=O)cc1 | -74* | -3% | -1 | 3 | -3 | 0
O=C1[C@H]2C(c3ccccc3)=NN(c3ccccc3)[C@H]2C(=O)N1c1ccccc1 | -45* | -5% | 4 | -1 | -8 | -1
Cc1nc(SCC(=O)c2ccc(Cl)cc2)c([N+](=O)[O-])[nH]1 | -40* | -4% | 2 | 3 | -4 | 0
Cc1ccc(C)c(S(=O)(=O)N2CCN(C(=O)CCc3c[nH]c4ccccc34)CC2)c1 | -35* | -6% | 1 | 2 | -5 | 0
Oc1ccc(/C=N/Nc2nc(N3CCCCCC3)nc(N3CCCCCC3)n2)c(O)c1 | -41* | -14% | 9 | 1 | -10 | 0
COc1cccc(-c2nc3cc4c(cc3cc2CN(C(=O)c2cccs2)C2CC2)CCC4)c1OC | . | 0% | . | . | . | .
C/C(=N/Nc1ccc([N+](=O)[O-])cc1)c1ccc(C)cc1C | -18 | 1% | 5 | -5 | 1 | 2
COc1cccc(-c2ccc3c(N)c(C(=O)Nc4ccc(Cl)cc4F)sc3n2)c1 | -31* | 11% | 8 | -2 | -2 | 2
Cc1cc(N2CCN(C)CC2)nc2ccc(NC(=O)c3ccc(C(C)(C)C)cc3)cc12 | -75* | -9% | 20 | 13 | 0 | 0
Cc1cc(=O)n2nc(N3CCC(C(=O)Nc4c(C)cccc4C)CC3)sc2n1 | -2 | -3% | -1 | 0 | -4 | 0
Cc1nn2c(NCCCN(C)C)c3c(nc2c1-c1ccccc1)CCC3 | 9 | -3% | 1 | 5 | -12 | 0

Compound activity: PubChem, National Center for Advancing Translational Sciences (NCATS)
